# “And” between values parts separate entries of the source, which are not always exact repeats. Identical values can stand only once. Counter-ions that a name gives are not always drawn. The campaign covered roughly 5,800 compounds. About 620 (11%) showed activity. The sample holds actives, similar compounds and a random draw of the others, so the mix is not that of the screen. Unmarked numbers belong to inactive results.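 The calls were made as follows: active = score above a cut-off or among the top three wells of a plate; in these data no inactive exceeds 0.85.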
# Tested on: primary human hepatic stellate cells (donor 1)
# Assay: scaled lipid accumulation score (0 = DMSO-like, 1 = nortriptyline-like); higher = stronger HSC inactivation (lipid re-accumulation), active = hit call of the paper
# Details: 48 h
# [1] = library stock concentration: 1 mM
# [2] = library stock concentration: 3.33 mM
# [3] = library stock concentration: 10 mM
# [4] = library stock concentration: 80 uM
# [5] = library stock concentration: 400 uM
# [6] = library stock concentration: 2 mM
smiles,measurement,setting,value
CCCCCCCCCCCCCC=CC(O)C(COP(=O)(O)O)NC(=O)CCCCCCC (centres undefined) [C-8 Ceramide-1-phosphate],scaled lipid accumulation score,[1],≤ 0
Nc1nc(F)nc2c1ncn2[C@@H]1O[C@H](COP(=O)(O)O)[C@@H](O)[C@@H]1O [Fludarabine Phosphate],scaled lipid accumulation score,[2],0.514
same,scaled lipid accumulation score,[3],0.748
CN1CCN(C(c2ccccc2)c2ccccc2)CC1 [Cyclizine hydrochloride],scaled lipid accumulation score,,0.648
CN1CCN(C(c2ccccc2)c2ccccc2)CC1 [Cyclizine],scaled lipid accumulation score,library stock concentration: 7.5 mM,0.186
same,scaled lipid accumulation score,[3],0.521
CN1CCN(C(c2ccccc2)c2ccc(Cl)cc2)CC1 (centres undefined) [Chlorcyclizine hydrochloride],scaled lipid accumulation score,,0.377
same,scaled lipid accumulation score,library stock concentration: 5.9 mM,0.391
CN1CCCN(C(c2ccccc2)c2ccc(Cl)cc2)CC1.Cl.Cl (centres undefined) [Homochlorcyclizine dihydrochloride],scaled lipid accumulation score,,0.879 (active)
CN1CCN(C(c2ccccc2)c2ccccc2)CC1 [Cyclizine 2HCl],scaled lipid accumulation score,[2],≤ 0
same,scaled lipid accumulation score,[3],0.742
[Cl-].[Li+] [Lithium Chloride],scaled lipid accumulation score,[3],≤ -0.07
COC(=O)C1=C(C)NC(C)=C(C(=O)OC)C1c1cccc(NC(=O)NCCCN2CCC(c3cccc(OC)c3)CC2)c1,scaled lipid accumulation score,[3],0.68
CC1CCN(c2cc(N3CCN(C)CC3)ccc2NC(=O)c2cc(C#N)c[nH]2)CC1 [listing 1 of 2 here],scaled lipid accumulation score,[3],1.32 (active)
COc1cc(N2CCN(C)CC2)ccc1Nc1nc(N)c(C(=O)c2c(Cl)cccc2Cl)s1,scaled lipid accumulation score,[4],0.02
same,scaled lipid accumulation score,[5],≤ -0.009
same,scaled lipid accumulation score,[6],0.155
same,scaled lipid accumulation score,[3],0.8
CC1CCN(c2cc(N3CCN(C)CC3)ccc2NC(=O)c2cc(C#N)c[nH]2)CC1 [listing 2 of 2 here],scaled lipid accumulation score,[4],0.044
same,scaled lipid accumulation score,[5],≤ -0.016
same,scaled lipid accumulation score,[6],≤ -0.016
"CCCC/C=C/C=C/C=C/CCCCCCCC(=O)OC [9(Z),11(E),13(E)-Octadecatrienoic Acid methyl ester]",scaled lipid accumulation score,[1],≤ 0
CC(=O)c1cc2c(cc1O)OC(C)(C)C=C2 [Eupatoriochromene],scaled lipid accumulation score,[3],0.066
Nc1ncnc2c1c(-c1cccc(OCc3ccccc3)c1)cn2C1CC(CN2CCCC2)C1 (centres undefined),scaled lipid accumulation score,[3],0.36
Nc1ncnc2c1c(-c1cccc(OCc3ccccc3)c1)cn2[C@H]1C[C@H](CN2CCCC2)C1,scaled lipid accumulation score,[2],1.09 (active)
Nc1ncnc2c1c(-c1cccc(OCc3ccccc3)c1)cn2[C@H]1C[C@@H](CN2CCC2)C1,scaled lipid accumulation score,[2],0.894 (active)
same,scaled lipid accumulation score,[3],1.01 (active)
Nc1ncnc2c1c(-c1cccc(OCc3ccccc3)c1)cn2C1CC(CN2CCC2)C1 (centres undefined),scaled lipid accumulation score,[4],0.167
same,scaled lipid accumulation score,[5],0.351
same,scaled lipid accumulation score,[6],0.67
same,scaled lipid accumulation score,[3],0.657
C=CC(=O)N1CCC[C@@H](n2nc(-c3ccc(Oc4ccccc4)cc3)c3c(N)ncnc32)C1,scaled lipid accumulation score,[4],≤ -0.009
same,scaled lipid accumulation score,[5],0.313
same,scaled lipid accumulation score,[6],0.033
same,scaled lipid accumulation score,[2],≤ 0
same,scaled lipid accumulation score,[3],≤ 0 and 0.22
Nc1ncnc2c1c(-c1ccc(Oc3ccccc3)cc1)cn2C1CCCC1,scaled lipid accumulation score,[3],≤ -0.07
COc1cc(O)c2c(c1)/C=C/C[C@H](O)[C@H](O)C(=O)/C=C\C[C@H](C)OC2=O [5z-7-oxozeaenol],scaled lipid accumulation score,[4],≤ -0.016
same,scaled lipid accumulation score,[5],≤ -0.016
same,scaled lipid accumulation score,[6],≤ -0.016
same,scaled lipid accumulation score,[3],0.613
CN1C(CCl)Nc2cc(Cl)c(S(N)(=O)=O)cc2S1(=O)=O (centres undefined),scaled lipid accumulation score,[3],0.013
CN1C(CCl)Nc2cc(Cl)c(S(N)(=O)=O)cc2S1(=O)=O (centres undefined) [Methyclothiazide],scaled lipid accumulation score,[2],≤ 0
same,scaled lipid accumulation score,[3],≤ -0.001
"COC(=O)CCC[C@H](O)[C@H](O)CO [5(S),6(R)-7-trihydroxymethyl Heptanoate]",scaled lipid accumulation score,[1],≤ 0
NC[C@@H]1CC[C@@H](N)[C@@H](O[C@H]2[C@H](O)[C@@H](O[C@H]3O[C@H](CO)[C@@H](O)[C@H](N)[C@H]3O)[C@H](N)C[C@@H]2N)O1 [Dibekacin],scaled lipid accumulation score,[3],0.108
OCc1cc(C(O)CNCCCCCCOCCCCc2ccccc2)ccc1O (centres undefined) [Salmeterol] [listing 1 of 2 here],scaled lipid accumulation score,,0.275
same,scaled lipid accumulation score,library stock concentration: 4.8 mM,0.553
same,scaled lipid accumulation score,[3],0.62
O=C(O)c1ccc2ccccc2c1O.OCc1cc(C(O)CNCCCCCCOCCCCc2ccccc2)ccc1O (centres undefined) [Salmeterol xinafoate],scaled lipid accumulation score,[3],0.978 (active)
CC(CCc1ccccc1)NCC(O)c1ccc(O)c(C(N)=O)c1 (centres undefined) [Labetalol HCl],scaled lipid accumulation score,[2],≤ 0
same,scaled lipid accumulation score,[3],0.464
CC(C)(C)NCC(O)c1ccc(O)c(CO)c1 (centres undefined),scaled lipid accumulation score,[3],0.076
CC(C)(C)NCC(O)c1ccc(O)c(CO)c1 (centres undefined) [Albuterol hemisulfate],scaled lipid accumulation score,[3],≤ 0
CC(C)(C)NC[C@H](O)c1ccc(O)c(CO)c1,scaled lipid accumulation score,[3],≤ 0
CC(C)(C)NCC(O)c1ccc(O)c(CO)c1 (centres undefined) [Salbutamol],scaled lipid accumulation score,,≤ 0
CC(CCc1ccccc1)NCC(O)c1ccc(O)c(C(N)=O)c1 (centres undefined) [Labetalol hydrochloride],scaled lipid accumulation score,,0.321
same,scaled lipid accumulation score,[3],0.546 and 0.164
CC(CCc1ccccc1)NCC(O)c1ccc(O)c(C(N)=O)c1 (centres undefined),scaled lipid accumulation score,[3],0.089
OCc1cc(C(O)CNCCCCCCOCCCCc2ccccc2)ccc1O (centres undefined) [Salmeterol] [listing 2 of 2 here],scaled lipid accumulation score,[3],1.08 (active)
O=C(CCCC[C@@H]1SC[C@@H]2NC(=O)N[C@@H]21)NCCCC[C@H](NC(=O)CCN1C(=O)C=CC1=O)C(=O)O [3-(N-Maleimidopropionyl)-biocytin],scaled lipid accumulation score,[1],≤ 0
Cc1c(C(=O)Nc2ccc(N3CCC(N4CCOCC4)CC3)c(C#N)c2)cnn1-c1ccc(Cl)cc1,scaled lipid accumulation score,[2],0.756
same,scaled lipid accumulation score,[3],0.699
C[N+]1(C)[C@@H]2C[C@@H](OC(=O)C(O)(c3cccs3)c3cccs3)C[C@H]1[C@@H]1O[C@@H]12 [Tiotropium Bromide hydrate],scaled lipid accumulation score,[2],≤ 0
same,scaled lipid accumulation score,[3],≤ 0
"CCCCC[C@H]1C=C[C@@H]2[C@@H](CC=CCCCC(=O)O1)[C@@H](O)C[C@H]2O [Prostaglandin F2.alpha. 1,15-lactone]",scaled lipid accumulation score,[1],≤ 0
"CCCCC/C=C/C=C1/C=CC(=O)[C@@H]1CCCCCCC(=O)O [15-deoxy-.DELTA.12,14-Prostaglandin A1]",scaled lipid accumulation score,[1],≤ 0
CC(C)C[C@H](NC(=O)CNC(=O)c1cc(Cl)ccc1Cl)B1OC(=O)CC(CC(=O)O)(C(=O)O)O1 (some centres undefined),scaled lipid accumulation score,[2],≤ 0
same,scaled lipid accumulation score,[3],0.118
OCC1OC(n2cnc3c(NC4CCCCC4)ncnc32)C(O)C1O (centres undefined) [N6-Cyclohexyladenosine],scaled lipid accumulation score,[3],0.037
Cc1cccc(CCN2CCC(C(=O)c3ccc(NS(C)(=O)=O)cc3)CC2)n1,scaled lipid accumulation score,library stock concentration: 9.9 mM,0.011
Cc1cccc(CCN2CCC(C(=O)c3ccc(NS(C)(=O)=O)cc3)CC2)n1 [E-4031 dihydrochloride],scaled lipid accumulation score,[3],≤ 0
Fc1ccc(Cl)cc1-c1nc(Nc2ccncc2)c2nccnc2n1,scaled lipid accumulation score,[3],≤ -0.001
O=C1C=CC(=O)C2=C1C1c3ccccc3C2c2ccccc21,scaled lipid accumulation score,[3],0.953 (active)
O=C1c2ccccc2C(=O)C1c1ccccc1 [Phenindione],scaled lipid accumulation score,,≤ 0
same,scaled lipid accumulation score,[2],≤ 0
same,scaled lipid accumulation score,library stock concentration: 9 mM,0.014
same,scaled lipid accumulation score,[3],≤ 0
"CCCCCC(O)C=CC1C2CC(CO2)C1CCCCCCC(=O)O (stereo not drawn) [9,11-methane-epoxy Prostaglandin F1.alpha.]",scaled lipid accumulation score,[1],0.048
O=C(NC1CCN(CCCCC2(C(=O)NCC(F)(F)F)c3ccccc3-c3ccccc32)CC1)c1ccccc1-c1ccc(C(F)(F)F)cc1 [Lomitapide] [listing 1 of 2 here],scaled lipid accumulation score,[2],1.05 (active)
O=C(Nc1ccc2c(c1)CCN(Cc1ncn[nH]1)C2)c1ccccc1-c1ccc(C(F)(F)F)cc1,scaled lipid accumulation score,[3],≤ 0
O=C(NC1CCN(CCCCC2(C(=O)NCC(F)(F)F)c3ccccc3-c3ccccc32)CC1)c1ccccc1-c1ccc(C(F)(F)F)cc1 [Lomitapide] [listing 2 of 2 here],scaled lipid accumulation score,[3],≤ 0
N[C@@H]1CCCN(c2c(/C=C3\SC(=O)NC3=O)cccc2-c2ccccc2)C1,scaled lipid accumulation score,[4],≤ 0
same,scaled lipid accumulation score,[5],≤ 0
same,scaled lipid accumulation score,[6],0.016
same,scaled lipid accumulation score,[2],0.072
same,scaled lipid accumulation score,[3],0.072 and 0.486
"CC(C)(C)c1cc(O)c(C(C)(C)C)cc1O [2,5-Ditertbutylhydroquinone]",scaled lipid accumulation score,library stock concentration: 22.5 mM,0.463
CC(=O)OCC(=O)NCCCOc1cccc(CN2CCCCC2)c1 [Roxatidine acetate HCl],scaled lipid accumulation score,library stock concentration: 5.7 mM,≤ 0
CC(=O)OCC(=O)NCCCOc1cccc(CN2CCCCC2)c1 [Roxatidine Acetate HCl],scaled lipid accumulation score,,0.032
same,scaled lipid accumulation score,[2],≤ 0
same,scaled lipid accumulation score,[3],≤ 0
O=C(O)Cc1cccc(OCCCN(Cc2cccc(C(F)(F)F)c2Cl)CC(c2ccccc2)c2ccccc2)c1 [GW 3965 hydrochloride],scaled lipid accumulation score,[3],≤ -0.001
c1ccc2sc(N3CCN(Cc4ccc5c(c4)OCO5)CC3)nc2c1 [2-[1-(4-Piperonyl)piperazinyl]benzothiazole],scaled lipid accumulation score,[3],≤ 0
CC(=O)OCC(=O)NCCCOc1cccc(CN2CCCCC2)c1,scaled lipid accumulation score,[3],≤ 0
O=C(O)Cc1cccc(OCCCN(Cc2cccc(C(F)(F)F)c2Cl)CC(c2ccccc2)c2ccccc2)c1,scaled lipid accumulation score,[2],≤ 0
same,scaled lipid accumulation score,[3],0.181
O=C(O)/C=C\C(=O)O.O=C(O)/C=C\C(=O)O.c1cc(CN2CCCCC2)cc(OCCCNc2nc3ccccc3s2)c1 [Zolantidine dimaleate],scaled lipid accumulation score,[3],1.5 (active)
O=C(O)/C=C\C(=O)O.O=C(O)/C=C\C(=O)O.c1cc(CN2CCCCC2)cc(OCCCNc2nc3ccccc3s2)c1,scaled lipid accumulation score,[3],1.03 (active)

# From the supplement of paper PMC9135407
